Assay results from ChEMBL document CHEMBL1961873, “Compounds: GSK PKIS; Assays: Nanosyn kinase panel” (2012).

Columns and labels:
[1] = molecular target: Calcium/calmodulin-dependent protein kinase type II subunit alpha (Homo sapiens) (UniProt Q9UQM7); conditions: at 1 µM;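 further: reported value is a mean percent inhibition of CAMK2A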
[2] = molecular target: Calcium/calmodulin-dependent protein kinase type II subunit delta (Homo sapiens) (UniProt Q13557); conditions: at 0.1 µM
[3] = molecular target: Calcium/calmodulin-dependent protein kinase type II subunit delta (Homo sapiens) (UniProt Q13557); conditions: at 1 µM
[4] = molecular target: T1, Calcium/calmodulin-dependent protein kinase type IV (Homo sapiens) (UniProt Q16566); conditions: at 0.1 µM
T1 sequence (whole entry): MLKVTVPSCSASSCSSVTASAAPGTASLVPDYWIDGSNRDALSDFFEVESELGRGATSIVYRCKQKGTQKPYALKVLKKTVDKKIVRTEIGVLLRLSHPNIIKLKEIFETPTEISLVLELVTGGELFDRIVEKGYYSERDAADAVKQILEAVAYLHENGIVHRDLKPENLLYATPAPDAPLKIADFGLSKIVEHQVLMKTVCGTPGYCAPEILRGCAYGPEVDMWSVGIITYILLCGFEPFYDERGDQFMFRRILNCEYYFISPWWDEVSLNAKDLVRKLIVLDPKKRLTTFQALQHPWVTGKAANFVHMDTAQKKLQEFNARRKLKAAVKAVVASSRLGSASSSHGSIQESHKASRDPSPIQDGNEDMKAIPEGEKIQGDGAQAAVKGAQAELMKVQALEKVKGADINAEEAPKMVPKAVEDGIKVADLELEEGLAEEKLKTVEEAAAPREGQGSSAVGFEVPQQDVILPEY

[5] = molecular target: T1, Calcium/calmodulin-dependent protein kinase type IV (Homo sapiens); conditions: at 1 µM
[6] = molecular target: T2, Serine/threonine-protein kinase Chk1 (Homo sapiens) (UniProt O14757); conditions: at 0.1 µM
T2 sequence (whole entry): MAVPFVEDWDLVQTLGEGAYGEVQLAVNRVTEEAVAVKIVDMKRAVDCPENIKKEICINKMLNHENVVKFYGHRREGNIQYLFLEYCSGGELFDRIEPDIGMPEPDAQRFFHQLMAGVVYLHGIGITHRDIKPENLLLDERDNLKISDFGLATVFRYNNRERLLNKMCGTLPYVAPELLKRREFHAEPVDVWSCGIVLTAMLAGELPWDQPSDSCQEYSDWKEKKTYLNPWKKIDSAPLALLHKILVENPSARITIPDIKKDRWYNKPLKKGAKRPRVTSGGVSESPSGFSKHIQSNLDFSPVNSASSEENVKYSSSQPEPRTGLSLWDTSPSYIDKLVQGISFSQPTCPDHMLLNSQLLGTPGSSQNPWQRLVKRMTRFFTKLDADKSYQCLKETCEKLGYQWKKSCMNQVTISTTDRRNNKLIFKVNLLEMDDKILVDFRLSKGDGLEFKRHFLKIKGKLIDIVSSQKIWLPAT

[7] = molecular target: T2, Serine/threonine-protein kinase Chk1 (Homo sapiens); conditions: at 1 µM
[8] = molecular target: Serine/threonine-protein kinase Chk2 (Homo sapiens) (UniProt O96017); conditions: at 0.1 µM
[9] = molecular target: Serine/threonine-protein kinase Chk2 (Homo sapiens) (UniProt O96017); conditions: at 1 µM
[10] = molecular target: Death-associated protein kinase 1 (Homo sapiens) (UniProt P53355); conditions: at 0.1 µM
[11] = molecular target: Death-associated protein kinase 1 (Homo sapiens) (UniProt P53355); conditions: at 1 µM
[12] = molecular target: T3, Serine/threonine-protein kinase DCLK2 (Homo sapiens) (UniProt Q8N568); conditions: at 0.1 µM
T3 sequence (whole entry): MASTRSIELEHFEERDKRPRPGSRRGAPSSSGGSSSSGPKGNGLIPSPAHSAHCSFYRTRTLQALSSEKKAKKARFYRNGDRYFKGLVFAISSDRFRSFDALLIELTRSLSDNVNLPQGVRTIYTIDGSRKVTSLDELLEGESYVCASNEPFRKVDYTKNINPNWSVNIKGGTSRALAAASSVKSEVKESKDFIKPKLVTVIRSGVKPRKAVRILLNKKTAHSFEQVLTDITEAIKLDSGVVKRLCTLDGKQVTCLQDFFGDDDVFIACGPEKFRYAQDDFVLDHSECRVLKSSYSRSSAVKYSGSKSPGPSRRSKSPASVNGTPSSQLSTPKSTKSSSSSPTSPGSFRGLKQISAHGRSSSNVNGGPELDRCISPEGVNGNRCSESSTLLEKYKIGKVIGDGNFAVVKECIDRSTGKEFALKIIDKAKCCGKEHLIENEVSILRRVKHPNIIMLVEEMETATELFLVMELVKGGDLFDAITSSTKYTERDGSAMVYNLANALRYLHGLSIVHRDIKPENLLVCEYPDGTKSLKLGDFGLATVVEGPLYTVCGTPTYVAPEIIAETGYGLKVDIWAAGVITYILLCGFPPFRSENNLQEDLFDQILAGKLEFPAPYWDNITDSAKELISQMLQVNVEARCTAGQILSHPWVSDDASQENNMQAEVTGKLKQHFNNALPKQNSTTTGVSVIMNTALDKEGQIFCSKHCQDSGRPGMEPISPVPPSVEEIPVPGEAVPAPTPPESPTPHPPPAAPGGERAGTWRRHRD

[13] = molecular target: T3, Serine/threonine-protein kinase DCLK2 (Homo sapiens); conditions: at 1 µM
[14] = molecular target: MAP kinase-activated protein kinase 2 (Homo sapiens) (UniProt P49137); conditions: at 0.1 µM
[15] = molecular target: MAP kinase-activated protein kinase 2 (Homo sapiens) (UniProt P49137); conditions: at 1 µM
[16] = molecular target: MAP kinase-activated protein kinase 3 (Homo sapiens) (UniProt Q16644); conditions: at 0.1 µM
[17] = molecular target: MAP kinase-activated protein kinase 3 (Homo sapiens) (UniProt Q16644); conditions: at 1 µM
[18] = molecular target: Serine/threonine-protein kinase MARK1 (Homo sapiens) (UniProt Q9P0L2); conditions: at 0.1 µM
[19] = molecular target: Serine/threonine-protein kinase MARK1 (Homo sapiens) (UniProt Q9P0L2); conditions: at 1 µM
[20] = molecular target: MAP/microtubule affinity-regulating kinase 3 (Homo sapiens) (UniProt P27448); conditions: at 0.1 µM;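 further: mean percent inhibition of MARK3 kinase activity, measured within the GSK PKIS screening panel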

Calcium/calmodulin-dependent protein kinase type II subunit alpha (Homo sapiens), sequence (Q9UQM7 whole entry): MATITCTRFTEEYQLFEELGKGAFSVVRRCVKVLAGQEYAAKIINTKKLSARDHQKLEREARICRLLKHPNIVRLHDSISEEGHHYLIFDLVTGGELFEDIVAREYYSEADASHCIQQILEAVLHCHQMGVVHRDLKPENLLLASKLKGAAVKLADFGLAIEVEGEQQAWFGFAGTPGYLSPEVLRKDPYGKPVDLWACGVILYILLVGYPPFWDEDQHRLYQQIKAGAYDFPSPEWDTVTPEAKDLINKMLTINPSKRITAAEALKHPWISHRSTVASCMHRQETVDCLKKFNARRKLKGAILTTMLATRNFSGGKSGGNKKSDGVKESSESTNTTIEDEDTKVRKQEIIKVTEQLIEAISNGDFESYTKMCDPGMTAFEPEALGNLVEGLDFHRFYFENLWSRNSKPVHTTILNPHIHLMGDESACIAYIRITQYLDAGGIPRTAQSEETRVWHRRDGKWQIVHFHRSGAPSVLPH
Calcium/calmodulin-dependent protein kinase type II subunit delta (Homo sapiens), sequence (Q13557 whole entry): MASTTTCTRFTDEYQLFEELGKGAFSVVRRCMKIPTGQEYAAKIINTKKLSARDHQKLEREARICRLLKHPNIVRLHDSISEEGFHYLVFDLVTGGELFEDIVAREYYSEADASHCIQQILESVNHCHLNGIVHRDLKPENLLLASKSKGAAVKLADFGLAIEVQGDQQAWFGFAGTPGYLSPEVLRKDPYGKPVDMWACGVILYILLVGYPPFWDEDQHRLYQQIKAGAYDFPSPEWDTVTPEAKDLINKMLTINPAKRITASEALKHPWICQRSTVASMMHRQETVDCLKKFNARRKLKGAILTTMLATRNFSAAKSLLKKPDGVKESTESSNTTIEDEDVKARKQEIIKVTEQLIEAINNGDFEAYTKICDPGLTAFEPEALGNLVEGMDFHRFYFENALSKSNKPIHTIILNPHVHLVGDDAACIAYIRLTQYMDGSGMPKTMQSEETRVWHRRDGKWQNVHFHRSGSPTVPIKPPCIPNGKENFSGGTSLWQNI
Serine/threonine-protein kinase MARK1 (Homo sapiens), sequence (Q9P0L2 whole entry, looked up): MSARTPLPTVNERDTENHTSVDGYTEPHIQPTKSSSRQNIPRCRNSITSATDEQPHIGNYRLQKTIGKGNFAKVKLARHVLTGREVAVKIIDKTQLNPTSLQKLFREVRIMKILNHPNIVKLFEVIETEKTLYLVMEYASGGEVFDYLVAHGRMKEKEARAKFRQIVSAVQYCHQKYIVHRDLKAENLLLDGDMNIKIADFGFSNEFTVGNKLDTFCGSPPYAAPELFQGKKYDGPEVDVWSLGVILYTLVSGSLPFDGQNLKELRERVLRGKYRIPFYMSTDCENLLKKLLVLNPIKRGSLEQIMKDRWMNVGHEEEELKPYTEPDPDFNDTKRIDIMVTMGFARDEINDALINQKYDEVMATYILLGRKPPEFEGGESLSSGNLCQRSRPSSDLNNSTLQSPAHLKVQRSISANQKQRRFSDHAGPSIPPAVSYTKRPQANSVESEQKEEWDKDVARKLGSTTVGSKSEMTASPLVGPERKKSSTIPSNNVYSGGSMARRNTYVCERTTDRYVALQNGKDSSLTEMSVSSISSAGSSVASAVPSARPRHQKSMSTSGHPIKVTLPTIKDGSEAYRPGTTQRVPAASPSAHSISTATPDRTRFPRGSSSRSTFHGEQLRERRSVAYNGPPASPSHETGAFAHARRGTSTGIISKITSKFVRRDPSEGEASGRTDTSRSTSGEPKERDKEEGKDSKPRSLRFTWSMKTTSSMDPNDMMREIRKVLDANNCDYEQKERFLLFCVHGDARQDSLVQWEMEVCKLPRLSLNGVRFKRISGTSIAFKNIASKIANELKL
MAP kinase-activated protein kinase 3 (Homo sapiens), sequence (Q16644 whole entry, looked up): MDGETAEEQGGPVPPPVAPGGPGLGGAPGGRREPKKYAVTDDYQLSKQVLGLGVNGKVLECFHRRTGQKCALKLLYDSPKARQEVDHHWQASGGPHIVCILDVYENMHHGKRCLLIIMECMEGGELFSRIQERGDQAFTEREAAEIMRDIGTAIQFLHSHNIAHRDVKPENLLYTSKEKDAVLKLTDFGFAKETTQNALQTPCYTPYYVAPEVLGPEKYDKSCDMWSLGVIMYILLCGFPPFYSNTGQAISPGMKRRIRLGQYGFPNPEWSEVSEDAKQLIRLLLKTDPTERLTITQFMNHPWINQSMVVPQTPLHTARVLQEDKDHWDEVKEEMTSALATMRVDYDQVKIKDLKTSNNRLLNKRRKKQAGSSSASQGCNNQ
Death-associated protein kinase 1 (Homo sapiens), sequence (P53355 whole entry, looked up): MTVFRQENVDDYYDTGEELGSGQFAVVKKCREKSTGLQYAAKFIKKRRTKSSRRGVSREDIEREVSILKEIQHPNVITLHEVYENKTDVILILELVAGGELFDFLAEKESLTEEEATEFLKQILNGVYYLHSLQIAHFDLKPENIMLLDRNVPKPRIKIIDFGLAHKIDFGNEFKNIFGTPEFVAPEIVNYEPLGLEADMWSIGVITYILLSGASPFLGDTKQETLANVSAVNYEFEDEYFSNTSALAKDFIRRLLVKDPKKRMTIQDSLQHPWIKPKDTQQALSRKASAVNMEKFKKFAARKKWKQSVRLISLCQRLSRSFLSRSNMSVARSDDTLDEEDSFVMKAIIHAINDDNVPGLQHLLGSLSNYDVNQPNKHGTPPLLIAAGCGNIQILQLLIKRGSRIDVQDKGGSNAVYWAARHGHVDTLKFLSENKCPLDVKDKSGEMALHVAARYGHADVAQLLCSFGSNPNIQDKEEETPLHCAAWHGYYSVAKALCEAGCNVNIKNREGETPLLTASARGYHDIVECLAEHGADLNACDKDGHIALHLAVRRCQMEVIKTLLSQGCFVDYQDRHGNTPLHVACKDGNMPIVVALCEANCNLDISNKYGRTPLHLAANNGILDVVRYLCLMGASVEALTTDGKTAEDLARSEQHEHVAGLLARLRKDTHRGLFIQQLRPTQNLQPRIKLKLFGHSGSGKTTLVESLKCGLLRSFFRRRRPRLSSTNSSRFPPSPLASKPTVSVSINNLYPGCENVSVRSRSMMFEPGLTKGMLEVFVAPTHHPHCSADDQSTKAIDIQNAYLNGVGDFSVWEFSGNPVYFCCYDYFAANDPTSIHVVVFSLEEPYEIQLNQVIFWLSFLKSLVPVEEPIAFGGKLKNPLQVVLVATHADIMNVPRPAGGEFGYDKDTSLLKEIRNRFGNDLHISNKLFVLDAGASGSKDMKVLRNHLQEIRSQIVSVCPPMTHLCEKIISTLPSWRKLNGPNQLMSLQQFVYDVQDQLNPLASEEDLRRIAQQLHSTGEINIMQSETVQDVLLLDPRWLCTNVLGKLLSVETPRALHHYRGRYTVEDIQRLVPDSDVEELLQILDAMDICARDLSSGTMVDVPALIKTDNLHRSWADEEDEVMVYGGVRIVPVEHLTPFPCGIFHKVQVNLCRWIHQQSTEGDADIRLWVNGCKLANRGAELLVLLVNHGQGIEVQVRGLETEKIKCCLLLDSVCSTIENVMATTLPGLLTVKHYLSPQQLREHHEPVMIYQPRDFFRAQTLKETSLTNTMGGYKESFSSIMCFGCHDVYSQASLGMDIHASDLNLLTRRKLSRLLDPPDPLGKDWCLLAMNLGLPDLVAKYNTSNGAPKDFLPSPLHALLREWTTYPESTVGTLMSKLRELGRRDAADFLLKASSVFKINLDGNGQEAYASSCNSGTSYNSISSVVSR
MAP kinase-activated protein kinase 2 (Homo sapiens), sequence (P49137 whole entry, looked up): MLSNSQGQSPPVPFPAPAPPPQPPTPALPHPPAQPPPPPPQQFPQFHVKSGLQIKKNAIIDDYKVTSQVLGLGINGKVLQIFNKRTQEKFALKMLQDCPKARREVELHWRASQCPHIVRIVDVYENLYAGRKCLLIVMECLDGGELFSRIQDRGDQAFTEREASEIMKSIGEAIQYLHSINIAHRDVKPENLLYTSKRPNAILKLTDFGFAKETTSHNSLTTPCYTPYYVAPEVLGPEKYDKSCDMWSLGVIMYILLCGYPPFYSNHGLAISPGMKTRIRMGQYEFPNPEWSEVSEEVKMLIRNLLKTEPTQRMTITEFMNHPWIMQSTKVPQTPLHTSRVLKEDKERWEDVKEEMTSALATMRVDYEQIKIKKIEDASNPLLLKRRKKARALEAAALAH
Serine/threonine-protein kinase Chk2 (Homo sapiens), sequence (O96017 whole entry): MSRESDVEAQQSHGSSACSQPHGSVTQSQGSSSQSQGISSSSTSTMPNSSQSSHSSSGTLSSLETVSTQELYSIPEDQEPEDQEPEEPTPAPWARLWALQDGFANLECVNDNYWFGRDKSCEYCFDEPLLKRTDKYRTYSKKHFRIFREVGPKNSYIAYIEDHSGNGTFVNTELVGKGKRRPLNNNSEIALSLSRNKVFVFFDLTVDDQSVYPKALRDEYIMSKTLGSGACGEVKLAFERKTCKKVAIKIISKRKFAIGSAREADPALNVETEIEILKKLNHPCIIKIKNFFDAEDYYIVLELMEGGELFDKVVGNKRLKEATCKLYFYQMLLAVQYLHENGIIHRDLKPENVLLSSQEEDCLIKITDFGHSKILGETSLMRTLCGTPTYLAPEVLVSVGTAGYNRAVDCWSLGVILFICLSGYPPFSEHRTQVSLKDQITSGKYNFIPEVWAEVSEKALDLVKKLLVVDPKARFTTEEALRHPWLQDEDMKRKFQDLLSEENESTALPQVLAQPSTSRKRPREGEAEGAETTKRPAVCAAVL

Compound	inhibition [1] [%]	inhibition [2] [%]	inhibition [3] [%]	inhibition [4] [%]	inhibition [5] [%]	inhibition [6] [%]	inhibition [7] [%]	inhibition [8] [%]	inhibition [9] [%]	inhibition [10] [%]	inhibition [11] [%]	inhibition [12] [%]	inhibition [13] [%]	inhibition [14] [%]	inhibition [15] [%]	inhibition [16] [%]	inhibition [17] [%]	inhibition [18] [%]	inhibition [19] [%]	inhibition [20] [%]
COc1cccc(-n2ncc3c(N/N=C/c4ccc(S(C)(=O)=O)cc4)ncnc32)c1	1.01	1.8	4.11	2.57	0.23	0.1	-1.03	-0.14	0.05	-1.65	-2.35	-3.49	-3.25	-0.57	-0.87	-0.21	-1.31	0.85	4.83	0.34
O=C1Nc2ccc(-c3cccnc3)cc2C1=Cc1cc(Br)c(O)c(Br)c1	5.84	3.26	7.6	0.54	-0.48	3.16	0.96	3.4	8.93	1.41	-6.21	1.65	0.92	1.36	1.49	2.4	2.92	4.31	9.1	4.31
NC(=O)c1sc(-n2cnc3ccccc32)cc1OCc1ccccc1Br	3.18	3.32	7.99	0.49	2.57	9.58	13.2	7.49	10.5	12.3	10.6	-1	-0.82	4.58	6.13	8.98	12.7	2.32	5.92	-0.1
FC(F)(F)c1ccc(-c2nn3ncccc3c2-c2ccnc(Nc3ccc4c(c3)OCCO4)n2)cc1	-2.19	-3.32	-2.99	-4.88	-4.43	0.08	1.68	3.99	5.26	1.54	1.79	5.13	2.77	3.11	3.56	10.3	30.6	4.61	6.64	5.66
O=C(Nc1ccc(Oc2ccc3[nH]c(NC(=O)c4ccco4)nc3c2)cc1)Nc1cc(C(F)(F)F)ccc1F	2.09	1.58	4.15	2.98	4.62	-0.34	-0.68	0.12	4.39	-1.4	-1.29	-4.07	-5.38	-0.82	-1.43	2.85	16.3	-1.16	0.35	-0.52
Cc1nc(-c2ccccc2)n2nc(NCCCN3CCOCC3)ncc12	3.41	2.22	3.36	0.88	2.05	1.78	3.88	2.24	4.72	3.5	1.62	-0.46	1.45	1.25	2.01	1.51	1.12	0.92	3	0.93
CN(C)c1cc2c(Nc3ccc4c(cnn4Cc4ccccc4)c3)ncnc2cn1	2.41	2.28	2.7	1.84	0.37	2.49	5.16	3.91	17.9	2.91	4	0.57	-0.18	1.53	1.29	2.73	2.81	2.96	3.22	0.52
CC(C)c1ccc2c(c1)NC(=O)/C2=N/Nc1ccc(S(N)(=O)=O)cc1	0.01	-0.56	0.81	-0.87	0.54	-7.82	0.1	0.32	0.01	-0.88	-1.66	-1.85	-0.66	-1.01	-0.9	-0.68	-1.45	-0.84	0.9	-3.67
CN(c1ccc(NC(=O)Nc2ccc(OC(F)(F)F)cc2)cc1)c1ccnc(Nc2cccc(S(N)(=O)=O)c2)n1	-1.5	1.07	0.14	-0.96	0.59	1.72	-0.01	5.43	25.9	3.79	2.02	-2.05	0.7	0.67	-0.37	2.5	7.62	0.28	2.36	1.62
ON=C1CCc2cc(-c3nc(C4CCNCC4)[nH]c3-c3ccncc3)ccc21	3.5	16.1	2.8	1.25	1.79	0.67	1.05	0.01	0.8	0.46	1.92	2.56	-0.17	-0.64	-0.71	8.04	26.9	0.47	1.75	0.82
CN(C)C(=O)O[C@@H]1CN[C@@H](C#Cc2cc3ncnc(Nc4ccc(OCc5cccc(F)c5)c(Cl)c4)c3s2)C1	1.65	1.47	2.72	0.93	0.99	-0.23	0.16	0.47	1.66	0.93	1.85	1.22	0.53	-2.43	-0.13	2.61	3.12	0.76	0.76	2.16
Cc1ccc2c(-c3ccnc(Nc4ccc5c(c4)OCCO5)n3)c(-c3ccc(C(F)(F)F)cc3)nn2n1	-1.51	0.22	-0.06	2.15	0.11	1.74	0.1	-0.69	-0.6	2.74	1.35	-1.42	-0.35	0.41	-0.12	2.89	10.8	1.39	2.56	-1.05
Nc1nccc(-c2c(-c3ccc(F)cc3)ncn2CCCN2CCOCC2)n1	2.46	1.96	2.44	0.27	-0.08	3.25	5.25	1.76	4.69	5.49	5.9	2.38	-0.25	2.78	2.33	9.94	23.5	3.81	6.99	2.18
NC(=O)c1cccc(Nc2nccc(Nc3cccc(F)c3)n2)c1	0.53	0.45	2.08	1.09	1.02	0.04	1.52	-0.9	2.39	0.65	-2.63	-0.56	0.44	0.22	0.05	1.51	1.85	0.81	2.94	1.98
c1ccc(Nc2ncc(-c3ccccc3)o2)cc1	3.27	3.06	6.25	1.79	3.97	6.09	8.99	0.95	2.54	6.27	5.31	0.92	3.72	1.35	2.04	4.43	5.91	1.31	4.58	1.16
CC(C)c1ccc(Nc2nccc(-c3cnn4ncccc34)n2)cc1	4.19	2.72	8.29	1.15	2.83	-1.58	-2.41	1.57	3.38	-1.79	-2.33	0.5	-1.7	0.86	0.39	3.55	6.14	0.51	4.24	2.56
C[C@@H](Oc1cc(-n2cnc3ccc(OC[C@@H](O)CO)cc32)sc1C(N)=O)c1ccccc1Cl	2.24	-0.89	7.31	1.25	1.44	0.04	-1.83	-1.68	-1.71	-1.62	-5.26	0.92	-6.84	-0.75	-0.94	-0.21	-0.73	0.87	5.71	0.4
CN(C)CCCn1c(-c2nonc2N)nc2cnccc21	3.18	3.33	4.12	-0.84	15.5	5.63	4.94	2.39	3.79	4.9	5.9	0.05	2.05	2.54	1.94	4.24	4.17	3.64	6.1	4.25
Nc1ccc(C#Cc2cncnc2Nc2ccc(OCc3cccc(F)c3)c(Cl)c2)cc1	-1.06	0.73	0.72	1.79	-0.16	0.65	0.62	1.8	0.63	4.63	1.54	-0.36	-0.03	2.17	0.48	4.18	4.4	2.19	3.58	2.93
NS(=O)(=O)c1ccc(Nc2cc(-c3cccc(O)c3)n[nH]2)cc1	5.49	5.13	6.02	0.32	-1.03	5.99	8.68	3.04	6.54	7.24	8.63	0.84	0.2	1.88	2.79	4.03	4.03	5.12	11.5	5.96
COc1cc(Nc2nccc(-c3cnn4ncccc34)n2)cc(OC)c1	15.2	6.12	36.4	1.42	-0.26	-0.97	7.68	1.81	14.1	1.9	1.26	4.84	-3.23	0.26	0.15	0.44	0.56	4.67	32.3	6.88
